Results as given in PubChem BioAssay (NCATS).
Records with an inconclusive call do not appear. Entries that show only a call come without a potency. Activity calls are given as the source filed them. Unless noted, calls come from the whole dose curve; as a rule, active = well fitted curve in the direction sought with a large enough effect; inconclusive = small, poorly fitted or top-dose-only effect, or another doubt; inactive = no such curve, though single readings can be large; an effect the other way counts as inactive or inconclusive.

Key:
[1] = HepG2 viability counterscreen (readout 2: ATP content) against the NCATS DSHEA and TCM libraries (AID 1794840); settings: ATP content luminescence; series mostly up to 27.3 µM
Outline: (§1)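 HepG2 cells, 1,000/well, attached ~4 h, then exposed ~24 h at 37C to substances. Protease activity read by fluorescence of 25 uM GF-AFC (Ex/Em 380/510 nm) after 30 min; ATP then by CellTiter-Glo luminescence.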

[2] = HepG2 viability counterscreen (readout 1: protease activity) against the NCATS DSHEA and TCM libraries (AID 1794841); settings: qHTS concentration series; series mostly up to 27.3 µM;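 note: cells exposed to compounds for about 24 h before the protease read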
Outline: as §1

[3] = target: Metallo-beta-lactamase type 2 (Klebsiella pneumoniae) (UniProt C7C422); experiment: qHTS to identify inhibitors of the New Delhi Metallo-beta-lactamase (NDM): assay validation screen against the NCATS LOPAC Collection (AID 1794843); settings: NDM-1 enzyme, nitrocefin hydrolysis, absorbance 485 nm; series mostly up to 38.4 µM;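 note: nitrocefin turnover by NDM-1 measured as 485 nm absorbance at plateau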
Outline: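 NDM-1 at 2 nM final in 50 mM HEPES pH 7.0 with 1 uM ZnSO4 and 0.01% Tween20 was preincubated with library compounds in DMSO. Nitrocefin (50 uM stock) was then added, and absorbance at 485 nm was read at the kinetic plateau.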

[4] = target: Phospholipid hydroperoxide glutathione peroxidase GPX4 (Homo sapiens) (UniProt P36969); experiment: Primary qHTS Assay for Inhibitors of Recombinant Selenoprotein Glutathione Peroxidase 4 (GPX4) (AID 1845192); settings: recombinant GPX4, GR-coupled NADPH fluorescence, 15 min; series mostly up to 50 µM; note: nearly all actives have a fitted effect of over 65% in size
Outline: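 GR-coupled readout: 100 nM GR, 1 mM GSH, 0.5 mM NADPH; NADPH fluorescence (ex 340/em 450 nm) read at t=0 and after 15 min RT. GPX4 200 nM, preincubated 30 min with compound; substrate 0.5 mM CHP.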

[5] = NCATS anti-infectives library activity on HEK293 viability as a counter-qHTS vs the C. elegans viability qHTS (AID 1745854); settings: HEK293 viability counter-screen; series mostly up to 41.8 µM;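 note: HEK293 cells exposed to compounds for 24 hr before the viability read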
Outline: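 Compounds were acoustically plated (several concentrations, 1:5, final up to 41.7 uM), then 1500 HEK293 cells added per well and incubated 24 hr at 37C, 5% CO2. CellTiter-Glo was added and luminescence read after 10 min.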

[6] = NCATS anti-infectives library activity on the primary C. elegans qHTS viability assay (AID 1745855; calls by dose curve); settings: C. elegans worm area imaging, day 7; at 41.8 µM (top of the series)
Outline: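 Viability read-out is GFP fluorescence of PE254-GFP-FLuc C. elegans, measured by laser cytometry (488 nm) at day 0, 3 and 7. Ten L1 worms per well were incubated 7 days at 21 °C with compounds and bacterial capsules in S medium.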

[7] = target: Glutathione peroxidase 1 (Homo sapiens) (UniProt P07203); experiment: Primary qHTS Assay for Inhibitors of Recombinant Selenoprotein Glutathione Peroxidase 1 (GPX1) (AID 1845191); settings: recombinant GPX1, GR-coupled NADPH fluorescence, 15 min; series mostly up to 48.8 µM; note: nearly all actives have a fitted effect of over 65% in size
Outline: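 Recombinant GPX1 (10 nM final) was preincubated with compound for 30 min at room temperature, then reacted with 1 mM GSH, 0.5 mM CHP, 0.5 mM NADPH and 100 nM glutathione reductase; NADPH fluorescence (340/450 nm) was read at 0 and 15 min.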

[8] = Viability counterscreen for antagonist of constitutive androstane receptor (CAR) against the NCATS DSHEA and TCM libraries (AID 1794837); settings: CAR reporter cell line viability counterscreen, qHTS; series mostly up to 40 µM;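 note: compound exposure lasted 24 h before viability reading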
Outline: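 HepG2-CYP2B6-hCAR cells, 2,500/well, were exposed 24 hr at 37C to substances together with 48 uM CITCO (final). Viability was read as CellTiter-Fluor fluorescence (Ex/Em 405/540 nm) after 1 hr.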

[9] = Viability counterscreen for agonist of constitutive androstane receptor (CAR) against the NCATS DSHEA and TCM libraries (AID 1794838); settings: HepG2 cell viability counterscreen, CAR agonist assay, co-treated with 0.75 µM CAR antagonist; series mostly up to 40 µM;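 note: HepG2 cells with CYP2B6 reporter and hCAR plus 0.75 µM PK11195 antagonist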
Outline: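 HepG2-CYP2B6-hCAR cells (2,500/well) treated 24 h at 37C with compounds plus 0.75 uM PK11195; viability read by CellTiter-Fluor fluorescence, Ex/Em 405/540 nm.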

[10] = target: Nuclear receptor subfamily 1 group I member 3 (Homo sapiens) (UniProt Q14994); experiment: Primary qHTS for agonist of constitutive androstane receptor (CAR) against the NCATS DSHEA and TCM libraries (AID 1794839); settings: CAR agonist reporter cells, qHTS luminescence, CAR antagonist co-added at 0.75 µM; series mostly up to 40 µM;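 note: HepG2 cells expressing human CAR with a CYP2B6 reporter plus PK11195 antagonist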
Outline: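 HepG2-CYP2B6-hCAR cells, 2,500/well, attached 5 h, then dosed with 0.75 µM PK11195 (final) for 24 h at 37 °C. Luciferase luminescence read (ONE-Glo); CellTiter-Fluor viability (Ex/Em 405/540 nm) in same wells; CITCO positive control.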

Glutathione peroxidase 1 (Homo sapiens), sequence (P07203 whole entry, looked up): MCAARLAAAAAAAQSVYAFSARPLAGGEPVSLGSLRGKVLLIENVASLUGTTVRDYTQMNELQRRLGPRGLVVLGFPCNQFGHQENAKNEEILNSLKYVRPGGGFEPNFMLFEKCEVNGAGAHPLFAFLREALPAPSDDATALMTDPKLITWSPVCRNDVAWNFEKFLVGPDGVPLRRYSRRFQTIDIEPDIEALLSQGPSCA
Nuclear receptor subfamily 1 group I member 3 (Homo sapiens), sequence (Q14994 whole entry, looked up): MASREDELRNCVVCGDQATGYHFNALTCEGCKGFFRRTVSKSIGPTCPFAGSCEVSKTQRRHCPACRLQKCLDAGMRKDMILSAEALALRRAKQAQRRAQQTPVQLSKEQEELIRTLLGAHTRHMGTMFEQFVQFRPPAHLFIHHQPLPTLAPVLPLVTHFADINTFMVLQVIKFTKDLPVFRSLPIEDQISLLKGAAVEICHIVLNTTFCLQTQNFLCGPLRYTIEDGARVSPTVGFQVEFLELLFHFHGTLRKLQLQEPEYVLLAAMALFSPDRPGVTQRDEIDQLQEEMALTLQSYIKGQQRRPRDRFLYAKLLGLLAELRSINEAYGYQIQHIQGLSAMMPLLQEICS
Phospholipid hydroperoxide glutathione peroxidase GPX4 (Homo sapiens), sequence (P36969 whole entry, looked up): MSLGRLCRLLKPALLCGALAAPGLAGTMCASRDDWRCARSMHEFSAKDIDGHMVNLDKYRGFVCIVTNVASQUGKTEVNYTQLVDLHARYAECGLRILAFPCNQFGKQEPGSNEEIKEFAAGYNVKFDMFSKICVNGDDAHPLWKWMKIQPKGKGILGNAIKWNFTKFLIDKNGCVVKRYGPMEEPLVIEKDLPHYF
Metallo-beta-lactamase type 2 (Klebsiella pneumoniae), sequence (C7C422 whole entry, looked up): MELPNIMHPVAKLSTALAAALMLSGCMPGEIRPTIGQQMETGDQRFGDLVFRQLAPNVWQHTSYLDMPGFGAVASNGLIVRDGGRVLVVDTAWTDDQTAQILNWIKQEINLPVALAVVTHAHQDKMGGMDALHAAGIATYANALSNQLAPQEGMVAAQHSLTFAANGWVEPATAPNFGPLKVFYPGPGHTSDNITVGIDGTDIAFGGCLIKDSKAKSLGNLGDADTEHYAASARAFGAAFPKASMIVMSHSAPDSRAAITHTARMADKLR

NC(N)=NCCC[C@H](N)C(=O)O
outcome [1]: inactive | outcome [2]: inactive | outcome [3]: inactive | Potency [4]: inactive

CCOc1nc2cccc(C(=O)O)c2n1Cc1ccc(-c2ccccc2-c2nn[nH]n2)cc1
outcome [5]: inactive | outcome [6]: inactive | Potency [7]: inactive | Potency [4]: inactive

NCC(=O)CCC(=O)O
outcome [5]: inactive | Potency [7]: inactive

CC(C)(C(=O)O)c1ccc(C(O)CCCN2CCC(C(O)(c3ccccc3)c3ccccc3)CC2)cc1 (stereo unspecified)
outcome [3]: inactive | Potency [7]: inactive

Nc1cc(=O)[nH]c(N)n1
outcome [3]: inactive

N=c1c[n+](N2CCOCC2)[n-]o1
outcome [3]: inactive | Potency [7]: inactive

CCN(CC)CCCC(C)Nc1c2ccc(Cl)cc2nc2ccc(OC)cc12 (stereo unspecified)
outcome [3]: inactive | Potency [7]: inactive | Potency [4]: inactive

Nc1nc2c(ncn2CCC(CO)CO)c(=O)[nH]1
outcome [5]: inactive | Potency [7]: inactive | Potency [4]: inactive

CN(C)CCCN1c2ccccc2Sc2ccc(Cl)cc21
outcome [5]: inactive | outcome [3]: inactive | Potency [7]: inactive | Potency [4]: inactive

C[C@](N)(Cc1ccc(O)cc1)C(=O)O
outcome [3]: inactive | Potency [7]: inactive

O=C1O[C@H]([C@@H](O)CO)C(O)=C1O
outcome [8]: inactive | outcome [9]: inactive | outcome [10]: inactive | outcome [1]: inactive | outcome [2]: inactive | Potency [7]: inactive

Cc1ncc(COP(=O)(O)O)c(C=O)c1O
outcome [5]: inactive

CN(C)CC[C@@H](c1ccc(Cl)cc1)c1ccccn1
outcome [3]: inactive | Potency [7]: inactive

NC(=O)c1ncn([C@@H]2O[C@H](CO)[C@@H](O)[C@H]2O)n1
outcome [5]: inactive | outcome [3]: inactive | Potency [4]: inactive

CCCCc1ncc(/C=C(\Cc2cccs2)C(=O)O)n1Cc1ccc(C(=O)O)cc1
outcome [5]: inactive | outcome [6]: inactive | outcome [3]: inactive | Potency [4]: inactive

O=C(O)c1ccccn1
outcome [5]: inactive | Potency [7]: inactive | Potency [4]: inactive

CNC(=O)Oc1ccc2c(c1)[C@]1(C)CCN(C)[C@@H]1N2C
outcome [3]: inactive | Potency [7]: inactive

CCN(CC)CCOC(=O)C1(C2CCCCC2)CCCCC1
outcome [3]: inactive

CNCC(O)c1ccc(O)c(O)c1 (stereo unspecified)
outcome [3]: inactive | Potency [7]: inactive | Potency [4]: inactive

CC[C@H]1CN2CCc3cc(OC)c(OC)cc3[C@@H]2C[C@@H]1C[C@H]1NCCc2cc(OC)c(OC)cc21
outcome [6]: inactive | outcome [3]: inactive | Potency [7]: inactive | Potency [4]: inactive

CC(C(O)c1ccc(O)cc1)N1CCC(Cc2ccccc2)CC1 (stereo unspecified)
outcome [3]: inactive | Potency [7]: inactive

O=C(O)c1ccccc1O
outcome [5]: inactive | outcome [8]: inactive | outcome [9]: inactive | outcome [10]: inactive | outcome [1]: inactive | outcome [2]: inactive

CN(C)CCOC(C)(c1ccccc1)c1ccccn1 (stereo unspecified)
outcome [3]: inactive | Potency [7]: inactive | Potency [4]: inactive

CCCCCCCCCCCCCCCC(=O)NCCO
outcome [5]: inactive

O=c1cc(CO)occ1O
outcome [5]: inactive | Potency [7]: inactive | Potency [4]: inactive

COc1ccc2cc1Oc1ccc(cc1)C[C@H]1c3c(cc4c(c3Oc3cc5c(cc3OC)CCN(C)[C@@H]5C2)OCO4)CCN1C
outcome [5]: inactive | Potency [4]: inactive

CC(C)(C)[C@]1(O)CCN2C[C@H]3c4ccccc4CCc4cccc(c43)[C@@H]2C1
outcome [3]: inactive

CSc1ccc2c(c1)C(N1CCN(C)CC1)Cc1ccccc1S2 (stereo unspecified)
outcome [3]: inactive

C#CCN(C)Cc1ccccc1
outcome [3]: inactive | Potency [7]: inactive

C[C@]12CC[C@@H]3c4ccc(O)cc4CC[C@H]3[C@@H]1CCC2=O
outcome [3]: inactive | Potency [7]: inactive

CCCCN(CCCC)CC(O)c1cc(Cl)cc2c1-c1ccc(Cl)cc1/C2=C/c1ccc(Cl)cc1 (stereo unspecified)
outcome [3]: inactive | Potency [7]: inactive | Potency [4]: inactive

C[C@]12C[C@H](O)[C@H]3[C@@H](CCC4=CC(=O)CC[C@@]43C)[C@@H]1CC[C@@H]2C(=O)CO
outcome [3]: inactive | Potency [7]: inactive

CC(CN1c2ccccc2Sc2ccccc21)N(C)C (stereo unspecified)
outcome [5]: inactive | outcome [3]: inactive | Potency [7]: inactive | Potency [4]: inactive

CC1=C(C/C=C(\C)CCC[C@H](C)CCC[C@H](C)CCCC(C)C)C(=O)c2ccccc2C1=O
outcome [8]: inactive | outcome [9]: inactive | outcome [10]: inactive | outcome [1]: inactive | outcome [2]: inactive | Potency [4]: inactive

C[C@H](NC(CCc1ccccc1)C(=O)O)C(=O)N1CCC[C@H]1C(=O)O (stereo partly specified)
outcome [3]: inactive | Potency [7]: inactive | Potency [4]: inactive

CC12CCC(CC1)C(C)(C)O2
outcome [1]: inactive | Potency [7]: inactive | Potency [4]: inactive

CCCn1cnc2c1c(=O)n(CCCCC(C)=O)c(=O)n2C
outcome [3]: inactive

O=C1NC(=O)[C@@]2(CCOc3ccc(F)cc32)N1
outcome [3]: inactive | Potency [7]: inactive

CNCCCC1c2ccccc2C=Cc2ccccc21
outcome [3]: inactive | Potency [4]: inactive

CC(C)NC[C@H](O)c1ccc(O)c(O)c1
outcome [3]: inactive | Potency [7]: inactive | Potency [4]: inactive

Cc1cc(N)c2ccccc2[n+]1CCCCCCCCCC[n+]1c(C)cc(N)c2ccccc21
outcome [3]: inactive | Potency [4]: inactive

CCN(CC)C(C)CN1c2ccccc2Sc2ccccc21 (stereo unspecified)
outcome [3]: inactive | Potency [7]: inactive | Potency [4]: inactive

OCCN1CCN(CCCN2c3ccccc3Sc3ccc(Cl)cc32)CC1
outcome [3]: inactive | Potency [7]: inactive | Potency [4]: inactive
